Compounds without any hit were thinned out: in the full panel of roughly 83,000, 20% have a hit.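 Step 1: grow cells in 96-well plates. Step 2: add test compound at a single concentration. Step 3: incubate 48 h. Step 4: record percent growth.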 A number with no mark means an inactive call. Calls of active or inactive are those of the source. Rule for the calls: active = growth percent below 10; inactive = the rest.
Key:
Experiment in all cases: NCI-60 one-dose screen, 48 h (100 = growth as untreated, 0 = no growth, -100 = all killed)
Settings in all cases: 10 µM unless noted
NCI/ADR-RES ovarian = test system: NCI/ADR-RES ovarian
T-47D breast = test system: T-47D breast
BT-549 breast = test system: BT-549 breast
MDA-MB-435 melanoma = test system: MDA-MB-435 melanoma
SW-620 colon = test system: SW-620 colon
MCF7 breast = test system: MCF7 breast
HCT-116 colon = test system: HCT-116 colon
HCC-2998 colon = test system: HCC-2998 colon
KM12 colon = test system: KM12 colon

SMILES	growth (NCI/ADR-RES ovarian)	growth (T-47D breast)	growth (BT-549 breast)	growth (MDA-MB-435 melanoma)	growth (SW-620 colon)	growth (MCF7 breast)	growth (HCT-116 colon)	growth (HCC-2998 colon)	growth (KM12 colon)
CC(C)OC(=O)[C@H](C)NP(=O)(Oc1ccccc1)C1CCCN(O)C1=O (stereo partly drawn)	98.4%	94.5%	95%	96.1%	93.1%	94.5%	89.6%	97.2%	94.5%
COP(=S)(N1CC1)N1CC1	103%	94.8%	118%	105%	103%	102%	109%	105%	116%
O=C(CCCC1CCCCC1)OCC(Cl)(Cl)Cl	102%	101%	117%	111%	107%	95.5%	103%	88.4%	105%
CC1=C(CN)C2=C(C)C3(CC3)[C@@](C)(O)C(=O)C2=C1	93.8%	88.6%	63.3%	97.9%	90.7%	85.1%	90.4%	92%	101%
O=C(CC1(O)C(=O)N(Cc2ccccc2)c2ccccc21)c1ccc(C(=O)NCC2CCC3(CC2)OOC2(CCCCC2)OO3)cc1 (stereo not drawn)	-47.1% (active)	-39.1% (active)	-31.1% (active)	-86.5% (active)	6.2% (active)	9.78% (active)	15.5%	73.4%	-73.9% (active)
Cc1ccc2c(C(C[N+](=O)[O-])c3cccs3)c(-c3ccccc3)[nH]c2c1 (stereo not drawn)	11.7%	14.6%	33.8%	-31.1% (active)	18.5%	17.8%	23.2%	40.3%	21.4%
COc1ccc(C/C(C)=C(\c2ccc(OCCN3CCOCC3)cc2)c2ccc(OC(=O)Cc3ccccc3)cc2)cc1	5.39% (active)	-48.5% (active)	-70.4% (active)	-58.9% (active)	-63% (active)	-53.1% (active)	-89.7% (active)	-64.3% (active)	-35.2% (active)
C/C1=C/C(=O)O[C@@H]2C[C@@H](CC[C@H](C)/C=C\C=C\CC1)O[C@@](O)([C@@H]1CSC(=O)N1CO)C2	47.6%	56.8%	-13.3% (active)	32%	53.2%	56.8%	27.2%	34.7%	62%
CN(C)CCCOc1ccc2c(c1)c(C(=O)C(=O)NCCO)cn2Cc1ccccc1	108%	95.2%	98.4%	103%	105%	91.5%	98.7%	115%	104%
COc1ccc(C2=CC(c3ccc(OC)c(OC)c3)c3c(c4ccccc4oc3=O)O2)cc1OC (stereo not drawn)	29%	35%	-4.49% (active)	-72.9% (active)	18.5%	11.8%	24.2%	31.4%	16.2%
CC(=O)O[C@H](C[C@H](C(C)C)N(C)C(=O)[C@@H](NC(=O)[C@H]1CCCCN1C)C(C)C)c1nc(C(=O)N[C@@H](Cc2ccccc2)C[C@H](C)C(=O)O)c(CCOCc2ccccc2)s1	9.71% (active)	62.4%	-36.6% (active)	-49.7% (active)	28.3%	25.9%	-22.2% (active)	16.3%	5.5% (active)
Clc1cccc(NCOOC2(OOCNc3cccc(Cl)c3)CCCCCC2)c1	61.8%	89%	101%	105%	107%	87.2%	90.6%	107%	87.9%
O=C([O][Hg][CH2]C1OCCOC1[CH2][Hg][O]C(=O)c1ccccc1)c1ccccc1 (stereo not drawn)	28.7%	-64.1% (active)	75.5%	93.6%	-82.4% (active)	-31.7% (active)	-95.2% (active)	108%	107%
Cn1cc(-c2csc(-c3cn(CCN4CCOCC4)c4ccc(F)cc34)n2)c2cccnc21	5.84% (active)	-17.7% (active)	10.8%	32.2%	44.9%	8.93% (active)	36.9%	86.7%	22.3%
COC(=O)C12CC(NC(=O)c3csc([C@@H](C[C@H](C(C)C)N(C)C(=O)[C@@H](NC(=O)[C@H]4CCCCN4C)C4CC4)OC(C)=O)n3)(C1)C2	43.7%	43.4%	-10.9% (active)	-40.9% (active)	25.4%	19.2%	1.78% (active)	21.8%	1.43% (active)
O=C1C=C2C(=CCOC2O)O1 (stereo not drawn)	0.601% (active)	13.7%	52.8%	5.62% (active)	-47.3% (active)	13.3%	-69.5% (active)	93.3%	20.5%
CCn1cnc2c(Nc3cccc(Cl)c3)nc(N[C@@H]3CCCC[C@@H]3N)nc21	11%	0.53% (active)	61.7%	11.4%	-4.4% (active)	4.02% (active)	0.716% (active)	2.16% (active)	-2.18% (active)
C=CC1=C[C@@H]2[C@@H]3O[C@]4(CC[C@H](O4)[C@@H](C)C[C@@H](O)C3=O)C[C@H](O)C3=NCC[C@@]32CC1	-15.3% (active)	-14.6% (active)	-31.9% (active)	-92.9% (active)	-11.3% (active)	-11.8% (active)	-22.8% (active)	-81.2% (active)	-33.4% (active)
COC(=O)[C@@]1(C)CC[C@]2(C)CC[C@]3(C)C4=CC(=O)c5c(cc(O)c(O)c5C)[C@]4(C)CC[C@@]3(C)[C@@H]2C1	63.4%	54.1%	82.1%	58.5%	60.3%	41.9%	31.3%	76.7%	50.4%
Cc1ccc(C(=O)NCCCOc2ccc(N)cc2Cl)cc1S(=O)(=O)F	103%	81.9%	98%	90.9%	104%	103%	98.9%	106%	90.8%
C[Se]C(=O)c1ccccc1OC(C)=O	35%	89.1%	27.9%	46.4%	79.6%	53.3%	19.6%	95.5%	88.9%
CCOc1ccccc1C(=O)OCC(Cl)(Cl)Cl	108%	90.6%	106%	107%	110%	99.4%	105%	101%	101%
CCOC(=S)S[C@H]1C[C@@H]2[C@H](CC[C@]3(C)C(=O)CC[C@@H]23)[C@@]2(C)CCC(=O)C=C12	102%	108%	105%	101%	105%	90.6%	104%	106%	101%
COC(=O)[C@@H](C)C[C@H](Cc1ccccc1)NC(=O)c1csc(CC[C@H](C(C)C)N(C)C(=O)[C@@H](NC(=O)[C@H]2CCCCN2C)C(C)C)n1	53.1%	56.8%	7.17% (active)	-48.6% (active)	30.6%	20.3%	3.72% (active)	24.5%	16.2%
CCN1C(=O)C(=C/C=C/c2ccccc2)C(=O)N(CC)C1=O	78.6%	96.3%	91.9%	29.9%	26.5%	74.5%	16.3%	112%	86.5%
C[C@@]1(CCCCCCCCCc2ccc(O)cc2)C[C@]2(C)OC(=O)C[C@@H]2OO1	53.4%	83.9%	102%	109%	103%	117%	77.5%	105%	127%
COc1cccc2c1c(C(=O)C(=O)Nc1ccn[nH]1)cn2Cc1ccc(F)cc1	109%	104%	114%	121%	102%	92.3%	103%	39.6%	105%
